This note sets out measurements from PubChem BioAssay (NCI).

Some test systems named below: SR leukemia; RPMI-8226 leukemia; OVCAR-8 ovarian; OVCAR-5 ovarian; OVCAR-4 ovarian; SK-OV-3 ovarian; IGROV1 ovarian; OVCAR-3 ovarian; HS 578T breast; NCI/ADR-RES ovarian.
Common to all, as to test: NCI-60 one-dose screen, 48 h (100 = growth as untreated, 0 = no growth, -100 = all killed)
Holding throughout (conditions): 10 µM unless noted

The panel holds about 83,000 compounds, 20% with a hit somewhere; the sample as a whole holds those more often.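 Single-concentration screen, 48 h exposure, 96-well plates. Endpoint: percent growth. Below 10 = active.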 Values without a mark were called inactive. Active and inactive are the calls of the source.

With `CC[C@H](Nc1nc(N)nc(C)c1C#N)c1nc2cccc(CN(C)c3ncc(C(=O)NO)cn3)c2c(=O)n1-c1ccccc1`, the growth in the assay on SR leukemia is 14.1%; in the assay with RPMI-8226 leukemia it was 4.89% (active); in the assay on OVCAR-8 ovarian, 4.22% (active); in the assay with OVCAR-5 ovarian, 3.2% (active); in the assay on OVCAR-4 ovarian it was 31.4%; with SK-OV-3 ovarian, -19.4% (active). Further, the growth in the assay on IGROV1 ovarian was -36.2% (active); in the assay with OVCAR-3 ovarian it was 5.16% (active).
As to `C=C(C)[C@@H]1CC[C@]2(C(=O)N3CCNCC3)CC[C@]3(C)[C@H](CC[C@@H]4[C@@](C)(CCC(=O)N5CCNCC5)[C@H](C(=C)C)CC[C@]43C)[C@@H]12`, the growth in the assay with SR leukemia is -15.2% (active); in the assay on RPMI-8226 leukemia it was 12.1%; with OVCAR-8 ovarian it was 47.8%; in the assay on OVCAR-5 ovarian, 104%; in the assay on OVCAR-4 ovarian it was 81.9%; in the assay with SK-OV-3 ovarian it was 101%. The values for the growth in the assay with IGROV1 ovarian, with OVCAR-3 ovarian and in the assay with HS 578T breast were 101%, 70.7% and 92.4%, respectively.
`CN(C)CCCn1c2c(c3cnccc3c1=O)C(=O)c1ccccc1-2`: the growth is -8.62% (active) with SR leukemia; -13.6% (active) in the assay with RPMI-8226 leukemia; -11.3% (active) in the assay on OVCAR-8 ovarian; 0.0676% (active) in the assay with OVCAR-5 ovarian; -9.31% (active) in the assay with OVCAR-4 ovarian; 21.5% in the assay on SK-OV-3 ovarian. Also, the growth was 3.55% (active) in the assay with IGROV1 ovarian, -11.8% (active) in the assay on OVCAR-3 ovarian, 20.3% in the assay with HS 578T breast and -17.7% (active) in the assay with NCI/ADR-RES ovarian.
`Fc1cccc(CNc2c3ccccc3nc3ccccc23)c1`: the growth was 19.1% in the assay on SR leukemia; 10.1% in the assay on RPMI-8226 leukemia; 36% in the assay on OVCAR-8 ovarian; 43.8% in the assay on OVCAR-5 ovarian; 30.5% in the assay on OVCAR-4 ovarian; 51.1% in the assay on SK-OV-3 ovarian. The growth in the assay on IGROV1 ovarian is 25.6%; with OVCAR-3 ovarian it was 67%; in the assay on HS 578T breast, 63.9%.
As to `O=C(C1=Cc2cc3ccccc3n2Cc2cnnn21)c1ccc(F)cc1`, the growth with SR leukemia was 87.6%; with RPMI-8226 leukemia, 92.4%; with OVCAR-8 ovarian, 99.4%; with OVCAR-5 ovarian it was 115%; in the assay on OVCAR-4 ovarian it was 95%; in the assay on SK-OV-3 ovarian, 94.6%. Moreover, the growth in the assay with IGROV1 ovarian was 90%; in the assay with OVCAR-3 ovarian, 104%; in the assay with HS 578T breast, 90.8%.
`CC(C)(C)c1ccc(C(=O)N/N=C/c2ccc(O)cc2O)cc1`: the growth in the assay with SR leukemia was 19.8%; with RPMI-8226 leukemia it was 28.6%; in the assay on OVCAR-8 ovarian, 17.4%; in the assay with OVCAR-5 ovarian, 34.4%; with OVCAR-4 ovarian, 22%; in the assay with SK-OV-3 ovarian, 23.2%. The growth in the assay on IGROV1 ovarian is 20%; in the assay on OVCAR-3 ovarian, 12.1%; with HS 578T breast, 38.1%.
`CN(C)CCCNC(=O)c1cncnc1Nc1ccc2c(ccn2Cc2cccc(F)c2)c1`: the growth was -10.3% (active) in the assay with SR leukemia; 86.3% in the assay with RPMI-8226 leukemia; 101% with OVCAR-8 ovarian; 97.5% in the assay with OVCAR-5 ovarian; 116% in the assay with OVCAR-4 ovarian; 111% in the assay with SK-OV-3 ovarian. The growth in the assay on IGROV1 ovarian was 90.1%; with OVCAR-3 ovarian, 93.4%; in the assay on HS 578T breast it was 81.3%; in the assay on NCI/ADR-RES ovarian, 99.2%.
As for `C#CCOc1ccc2nc(CCl)c(Cl)c(Nc3cccc(C(F)(F)F)c3)c2c1`, the growth was 17.7% in the assay with SR leukemia; 62.7% with RPMI-8226 leukemia; 82.7% in the assay on OVCAR-8 ovarian; 104% in the assay on OVCAR-5 ovarian; 101% with OVCAR-4 ovarian; 114% in the assay with SK-OV-3 ovarian. Besides, the growth is 85.1% in the assay on IGROV1 ovarian, 78.2% with OVCAR-3 ovarian and 88.8% in the assay on HS 578T breast.
For the molecule `CCOc1ncc([N+](=O)[O-])c(OCC)n1`, the growth was 93.7% in the assay with SR leukemia; 84.8% with RPMI-8226 leukemia; 105% with OVCAR-8 ovarian; 101% in the assay with OVCAR-5 ovarian; 113% with OVCAR-4 ovarian; 97% in the assay on SK-OV-3 ovarian. Further, the growth in the assay on IGROV1 ovarian is 107%; with OVCAR-3 ovarian, 124%; in the assay with HS 578T breast, 121%.
Take `CCN(CC)CCCC(Cc1ccccc1)Nc1c2ccc(Cl)cc2nc2ccc(OC)cc12` (stereo not given): the growth in the assay with SR leukemia is -27.4% (active); with RPMI-8226 leukemia, -6.17% (active); in the assay on OVCAR-8 ovarian, 36.4%; in the assay on OVCAR-5 ovarian, 71.1%; with OVCAR-4 ovarian, 30.8%; in the assay on SK-OV-3 ovarian, 101%. The values for the growth in the assay with IGROV1 ovarian and in the assay on OVCAR-3 ovarian were 32.7% and 77.4%, respectively.
Consider `COCCOC(C)C(/C=N/NC(N)=S)=N/NC(N)=S` (stereo not given), for which the growth in the assay on SR leukemia is 53.2%; with RPMI-8226 leukemia, 36.2%; with OVCAR-8 ovarian it was 57.1%; in the assay with OVCAR-5 ovarian it was 97.7%; in the assay with OVCAR-4 ovarian, 9.81% (active); with SK-OV-3 ovarian it was 93.3%. Moreover, the growth in the assay on IGROV1 ovarian was 21.2%; with OVCAR-3 ovarian, 13.9%; in the assay with HS 578T breast, 83.3%.
On to `Cc1cc(C(=O)CCCC(=O)c2cc(C)c(O)c(C)c2)cc(C)c1O`, for which the growth in the assay with SR leukemia was 81.9%; in the assay on RPMI-8226 leukemia it was 94.2%; with OVCAR-8 ovarian, 104%; in the assay on OVCAR-5 ovarian, 95.8%; in the assay with OVCAR-4 ovarian, 93.1%; with SK-OV-3 ovarian, 98%. For the same molecule, the growth in the assay with IGROV1 ovarian is 95.9%; in the assay with OVCAR-3 ovarian, 105%; in the assay with HS 578T breast it was 98.8%.
As to `COc1ccc2c(c1)CC[C@@H]1[C@@H]2CC[C@]2(C)c3c(cc(C#N)c4c3sc3ccccc34)C[C@@H]12`, the growth is 89.3% with SR leukemia; 95.8% with RPMI-8226 leukemia; 101% in the assay with OVCAR-8 ovarian; 80.6% in the assay with OVCAR-5 ovarian; 107% in the assay with OVCAR-4 ovarian; 108% in the assay with SK-OV-3 ovarian. The growth in the assay with IGROV1 ovarian was 101%; in the assay on OVCAR-3 ovarian it was 108%; with HS 578T breast it was 94.6%.
Take `COc1ccc(-c2nc(SCC(=O)Nc3nc4ccc(C)cc4s3)[nH]c(=O)c2C#N)cc1OC`: the growth is 75.2% with SR leukemia; 110% in the assay on RPMI-8226 leukemia; 101% with OVCAR-8 ovarian; 111% in the assay on OVCAR-5 ovarian; 105% in the assay with OVCAR-4 ovarian; 74.2% in the assay on SK-OV-3 ovarian. Also, the growth in the assay with IGROV1 ovarian was 95.9%; in the assay with OVCAR-3 ovarian, 112%; in the assay on HS 578T breast, 87.4%.
In the case of `CC(=O)c1ccc(-n2cc(CN3CCN(c4cc5c(cc4F)c(=O)c(C(=O)O)cn5C4CC4)CC3)nn2)cc1`, the growth in the assay with SR leukemia is 99.6%; in the assay with RPMI-8226 leukemia, 47.9%; in the assay with OVCAR-8 ovarian, 95.1%; in the assay with OVCAR-5 ovarian, 103%; in the assay with OVCAR-4 ovarian it was 102%; with SK-OV-3 ovarian, 84.9%. Also, the growth was 75.3% with IGROV1 ovarian, 90.4% in the assay on OVCAR-3 ovarian and 80.6% in the assay on HS 578T breast.
